# Sampled rows, rich in hits. Any-hit rate of the full collection: about 1.9%.
# p47phox inh: p47phox/p22phox peptide binding inhibitors, primary screen, biochemical, uHTS, NADPH oxidase regulatory subunit. fluorescence polarization, 2 h. inhibition, % at 24.7 µM. Neutrophil cytosol factor 1 (Homo sapiens), P14598. 220,000 tested, 0.53% active;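 active = inhibition above about 30%, limit read from the data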
# HMGR II inh: inhibitors of E. faecalis class II HMGR, primary screen, biochemical, Enterococcus faecalis; HMG-CoA reductase (Enterococcus faecalis, mvaE); purified E. faecalis HMGR, NADPH absorbance 340 nm kinetic; inhibition, % at 10 µM; 190,000 tested, 0.41% active; AID 1066, 2008;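 active = inhibition above a set limit, the median over all tested compounds plus 3 SD, cut at about 9.5% in these data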;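 note: enzyme runs in reverse so mevalonate oxidation gives rising NADPH absorbance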
# 14-3-3 Bad PPI: inhibitors of 14-3-3 zeta/Bad binding, primary screen, biochemical, TR-FRET, bovine 14-3-3 zeta; TR-FRET 14-3-3zeta/Dy647-pBad peptide displacement, 1 h; inhibition, % at 21.7 µM; 220,000 tested, 0.71% active;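 active = inhibition above about 70%, limit read from the data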
# Target sequence (P63103 whole entry, looked up): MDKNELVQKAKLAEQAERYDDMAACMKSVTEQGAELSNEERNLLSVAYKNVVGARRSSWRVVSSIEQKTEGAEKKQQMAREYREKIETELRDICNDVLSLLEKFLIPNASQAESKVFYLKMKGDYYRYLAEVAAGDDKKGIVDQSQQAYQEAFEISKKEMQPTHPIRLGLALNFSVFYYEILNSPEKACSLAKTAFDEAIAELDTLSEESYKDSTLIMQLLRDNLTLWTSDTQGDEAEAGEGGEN
# dFosB act-1: activators of delta FosB homodimer, primary screen, biochemical, fluorescence polarization, TAMRA-CDK5 oligo, single point; 340,000 tested, 0.99% active; activation, % at 25 µM; purified delta FosB; percent of positive-control signal above neutral wells;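 active = mean activation above about 17%, with every replicate also reaching it, limit read from the data, passing the limit was not always enough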
# Target sequence (P13346 whole entry, looked up): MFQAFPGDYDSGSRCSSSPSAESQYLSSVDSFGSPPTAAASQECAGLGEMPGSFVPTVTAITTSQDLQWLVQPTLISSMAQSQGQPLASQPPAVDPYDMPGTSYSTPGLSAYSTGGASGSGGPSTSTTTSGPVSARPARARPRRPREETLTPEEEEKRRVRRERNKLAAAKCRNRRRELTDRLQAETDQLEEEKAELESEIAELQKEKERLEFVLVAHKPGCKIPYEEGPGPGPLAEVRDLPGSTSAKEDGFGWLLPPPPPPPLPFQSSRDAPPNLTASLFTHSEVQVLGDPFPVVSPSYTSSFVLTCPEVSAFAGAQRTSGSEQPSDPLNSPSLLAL
# dFosB act-2: activators of mouse delta FosB DNA binding, confirmation, biochemical, fluorescence polarization, TAMRA-CDK5 oligo, cherry-picked samples; activation, % at 24.9 µM; 2,400 tested, under 10 active; purified delta FosB; normalised: neutral wells 0, positive control 100; shares compounds with dFosB act-1;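 active = highest replicate activation at or above 34% and every replicate reaching that threshold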;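 note: higher polarization means more probe DNA bound by delta FosB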
# Hits are given with their value; – = inactive; ? = inconclusive; · = not tested or not shown.
SMILES,p47phox inh,HMGR II inh,14-3-3 Bad PPI,dFosB act-1,dFosB act-2
Cc1ccc(NC(=O)Nc2ccc3c(c2)C(=O)OC3)cc1Cl,–,·,–,29,–
O=S(=O)(c1ccc(-c2cnc(C3CC3)o2)cc1)N1CCN(c2ccccc2)CC1,·,·,·,–,·
Cc1c(C(=O)OCC(O)=C(C#N)c2nc3ccccc3[nH]2)oc2ccc(Br)cc12,·,·,·,–,·
Cc1ccccc1C(=O)c1cccn1CC(=O)NC(C)c1ccccc1 (stereo not drawn),·,·,·,–,·
Cc1c(C(=O)OCC(=O)N2CC(=O)Nc3ccccc32)oc2ccccc12,–,–,–,32.6,–
COc1ccc2c(Cl)c(C(=O)N/N=C/c3ccncc3)sc2c1,·,·,·,52,–
CCn1c(-c2nn(-c3ccccc3)ccc2=O)n[nH]c1=S,–,–,–,–,·
O=C1c2cccc3cccc(c23)C(=O)N1CCN1CCN(CC(O)COCc2ccc(Cl)cc2)CC1 (stereo not drawn),–,–,–,–,·
CC(C)CCn1cnc2c([nH]c3cccc(Cl)c32)c1=O,–,–,–,–,·
Nc1nonc1-n1nnc(C(=O)N/N=C/C=C/c2ccccc2)c1CSC1=NCCS1,–,·,–,·,·
CC(C)CN(C(=O)COC(=O)CSc1ccccc1)c1c(N)n(Cc2ccccc2)c(=O)[nH]c1=O,·,·,·,29.4,–
O=C(Nc1nccs1)c1ccccc1Br,·,·,·,–,·
Cn1c(=O)c2c(ncn2CC(=O)N2CCN(S(=O)(=O)c3ccc(F)cc3)CC2)n(C)c1=O,·,·,·,–,·
N#Cc1ccc(C23CC4(C2)[C@H](CN(CC2CCCCC2)[C@@H]4c2ccccc2)C3c2ccc(Cl)nc2)cc1 (stereo partly drawn),–,·,–,24.8,–
CC(NC(=O)Cc1ccc(NC2=NC3CS(=O)(=O)CC3S2)cc1)c1ccccc1 (stereo not drawn),·,·,·,–,·
O=C(Cn1nnc(-c2ccccc2F)n1)Nc1ccc2c(c1)OCCO2,·,·,·,–,·
O=C(CSc1ccc(-c2ccc3c(c2)OCO3)nn1)Nc1nccs1,–,–,–,36,–
O=C(N/N=C/c1ccc(-c2cccc([N+](=O)[O-])c2)o1)c1ccccc1O,–,–,–,22,–
c1ccc(-c2c[n+]3c(n2-c2ccccc2)SCC3)cc1,–,·,–,·,·
O=C(N/N=C/c1ccc(-c2cccc([N+](=O)[O-])c2)o1)c1ccc([N+](=O)[O-])cc1,–,–,–,–,·
Nc1nonc1-n1nnc(C(=O)N/N=C/c2ccc3c(c2)OCO3)c1CSc1ccccc1,·,·,·,36.1,–
COc1ccc2nc(NC(=O)C3CCN(S(=O)(=O)c4cccs4)CC3)sc2c1,–,–,–,25,?
CCCc1nn2c(=O)cc(CSCC(=O)Nc3nnc(C(C)C)s3)nc2s1,·,·,·,–,·
O=C(Nc1ccc2oc(-c3ccccc3F)nc2c1)c1cncc(Br)c1,–,–,–,22.3,–
NC(=S)N/N=C/c1coc2ccc(Br)cc2c1=O,–,·,–,–,·
SMILES,p47phox inh,HMGR II inh,14-3-3 Bad PPI,dFosB act-1,dFosB act-2
COc1ccc([N+](=O)[O-])cc1NC(=O)CCN1CCN(c2ccccc2)CC1,–,–,–,–,·
CCC(=O)NC(=S)Nc1ccc2oc(-c3ccc(OC)cc3)nc2c1,–,–,–,40,–
Cc1cccc2nc(-c3cccc(NC(=O)Cc4ccccc4)c3)cn12,–,–,–,–,·
Cc1ccc(NC(=O)/C(C#N)=C/c2ccc(C)s2)c(C)c1,–,–,–,17,–
O=C(Nc1ccc2nn(-c3ccc(F)cc3)nc2c1)c1cccnc1,–,–,–,30.3,–
COc1ccc(CNC(=O)CSc2nc(-c3ccccc3)cc(-c3cccs3)c2C#N)cc1,–,–,–,?,·
NCCNc1ccc([N+](=O)[O-])c(Sc2nc3ccccc3[nH]2)c1,–,–,–,25.4,–
O=C1c2cccc3cccc(c23)C(=O)N1CC1CCN(CC(O)COc2ccc3ccccc3c2)CC1 (stereo not drawn),·,·,·,–,·
O=S(=O)(NCC(Nc1ccc(Cl)cc1)c1ccccc1)c1ccccc1 (stereo not drawn),–,–,–,–,·
CCOc1ccc(C(C(=O)NCC2CCCO2)N(Cc2cccs2)C(=O)c2snc(C(N)=O)c2N)cc1 (stereo not drawn),·,·,·,20.5,–
Nc1nc(SCC(=O)Nc2ccc(F)cc2)[nH]c(=O)c1NC(=O)c1ccc(F)c(F)c1,·,·,·,26.6,–
COc1ccc(Br)cc1/C=C/C(=O)NC(=S)Nc1ccc(CN2CCOCC2)cc1,·,·,·,48,–
Cn1c(N)c(C(=O)c2cc(-c3ccccc3)nc3ccccc23)c(=O)n(C)c1=O,–,–,–,–,·
COc1ccc(C(=O)Nc2nnc(S(=O)(=O)N(C)Cc3ccc(F)cc3)s2)cc1OC,·,·,·,23,–
O=C(Oc1cccc(-n2cnnn2)c1)c1sc2ccccc2c1Cl,–,–,–,143,–
CC(=O)N1CCN(c2cc(N3CCCC3)c(F)cc2[N+](=O)[O-])CC1,–,–,–,–,·
COC(=O)Cc1ccc(NC(=O)c2ccc(NC(=O)c3ccco3)cc2)cc1,–,–,–,34.1,–
C#CCOCCOCCOCCNc1nc(N2CCN(C(=O)[C@H](Cc3ccc(O)cc3)n3cc([C@@H](N)C(C)CC)nn3)CC2)nc(N2CCN(C(=O)[C@H](Cc3cc4ccccc4[nH]3)n3cc([C@@H](N)C(C)CC)nn3)CC2)n1 (stereo partly drawn),·,–,–,40,–
CCOc1cccc(-c2cc(C(=O)N/N=C/c3ccc(OC)c(CN4CCOCC4)c3)c3ccccc3n2)c1,–,–,–,39,–
Cc1ccc(C(=O)C2CC2)c(C)c1,·,·,·,–,·
COc1cc(OC)cc(C(=O)N2CCN(C3CCCCC3)CC2)c1,·,·,·,–,·
O=C(CCc1nc2ccccc2c(=O)[nH]1)Nc1nc(-c2cccs2)cs1,·,·,·,26.1,–
O=S(=O)(NCc1ccc2c(c1)OCO2)c1ccc(F)cc1,·,·,·,–,·
C#CCOCCOCCOCCNc1nc(N2CCN(C(=O)[C@H](Cc3ccc(O)cc3)n3cc([C@@H](N)C(C)CC)nn3)CC2)nc(N2CCN(C(=O)[C@H](Cc3cc4ccccc4[nH]3)n3cc([C@@H](N)CC(C)C)nn3)CC2)n1 (stereo partly drawn),·,–,–,·,·
O=S(=O)(c1cccc(S(=O)(=O)N2CCOCC2)c1)N1CCCCCC1,·,·,·,–,·
SMILES,p47phox inh,HMGR II inh,14-3-3 Bad PPI,dFosB act-1,dFosB act-2
COc1cccc(C=NNc2nnc(NN=Cc3cccc(OC)c3OC)c3ccccc23)c1OC,·,·,·,–,·
CCn1c(=S)sc2c(=O)n(CC(=O)Nc3ccc(OC)c(Cl)c3)c(C)nc21,·,·,·,28.2,–
Cn1c(N)c(C#N)c2c(c1=S)CSC(C)(C)C2,–,–,–,–,·
COc1ccc(OCc2nnc(NC(=O)Nc3ccc(F)cc3)s2)cc1,–,–,–,73,–
COc1ccc(COCC(O)CN2CCC(CN3C(=O)c4cccc5cccc(c45)C3=O)CC2)cc1OC (stereo not drawn),–,–,–,27.6,–
COc1cccc(OCC(O)CN2CCC(CN3C(=O)c4cccc5cccc(c45)C3=O)CC2)c1 (stereo not drawn),–,–,–,45.5,–
O=C(N/N=C/c1cccc2ccccc12)c1cc2ccccc2o1,·,·,·,20,–
C=CCn1c(COc2cccc3ccc(C)nc23)nnc1SCC(=O)O,–,–,–,–,·
Cc1ccccc1-c1nc(-c2ccc(NC(=O)c3ccc4c(c3)OCO4)cc2)no1,–,–,–,–,·
O=C(Nc1ccc2oc(-c3ccncc3)nc2c1)c1ccc(F)cc1,–,–,–,35.5,–

# Screening data (PubChem)
